# Experimental data reported in the supplement of paper PMC6555819.
# Legend:
# Test in all cases: PBM binding z-score (relative to random genomic background probes); higher = stronger binding; sequences stand for … in GC…GCGATTGACAGCGTAGAATGAAGG
# [1] = tested on: FXR:RXRa (NR concentration 270 nM, RXRa partner concentration 90 nM)
# Summary of the method: (§1)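 Scanned fluorescence from custom Agilent 4×180K protein-binding microarrays was regression-normalized. Binding z-scores use random background probes as reference. Ligand-free nuclear receptor dimers were incubated on the arrays for 1 h and detected with antibodies against each partner (one per run).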
# [2] = tested on: LXRa:RXRa (NR concentration 270 nM, RXRa partner concentration 90 nM)
# Summary of the method: as §1
# [3] = tested on: LXRa homodimer (NR concentration 270 nM)
# Summary of the method: as §1
# [4] = tested on: LXRb:RXRa (NR concentration 270 nM, RXRa partner concentration 90 nM)
# Summary of the method: as §1
# [5] = tested on: LXRb homodimer (NR concentration 270 nM)
# Summary of the method: as §1
# [6] = tested on: PPARa:RXRa (NR concentration 270 nM, RXRa partner concentration 90 nM)
# Summary of the method: as §1
# [7] = tested on: PPARg:RXRa (NR concentration 180 nM, RXRa partner concentration 90 nM)
# Summary of the method: as §1
# [8] = tested on: PPARg:RXRa 270nM:90nM, anti-RXR (NR concentration 270 nM, RXRa partner concentration 90 nM)
# Summary of the method: as §1
# [9] = tested on: PPARg:RXRa 30nM:10nM, anti-RXR (NR concentration 30 nM, RXRa partner concentration 10 nM)
# Summary of the method: as §1
# [10] = tested on: PPARg:RXRa 90nM:30nM, anti-RXR (NR concentration 90 nM, RXRa partner concentration 30 nM)
# Summary of the method: as §1
sequence,measurement,setting,value
ACTCGCAGGCCAAGGGTCACTCAAGATTAGTCCG,PBM binding z-score,[1],2.83
same,PBM binding z-score,[2],3.23
same,PBM binding z-score,[3],0.261
same,PBM binding z-score,[4],2.88
same,PBM binding z-score,[5],-0.377
same,PBM binding z-score,[6],4.4
same,PBM binding z-score,[7],5.6
same,PBM binding z-score,[8],6.01
same,PBM binding z-score,[9],4.12
same,PBM binding z-score,[10],5.92
CGAATTAGGTCATTGACAGGACAGTGAATAGTAA,PBM binding z-score,[1],4.67
same,PBM binding z-score,[2],3.39
same,PBM binding z-score,[3],0.61
same,PBM binding z-score,[4],2.55
same,PBM binding z-score,[5],0.269
same,PBM binding z-score,[6],4.89
same,PBM binding z-score,[7],6.83
same,PBM binding z-score,[8],6.02
same,PBM binding z-score,[9],3.62
same,PBM binding z-score,[10],5.68
ATCGAAAGGTCGACGAGGCGAGTATACACCGTTT,PBM binding z-score,[1],3.59
same,PBM binding z-score,[2],3.38
same,PBM binding z-score,[3],0.0627
same,PBM binding z-score,[4],2.5
same,PBM binding z-score,[5],0.404
same,PBM binding z-score,[6],4.27
same,PBM binding z-score,[7],2.48
same,PBM binding z-score,[8],2.74
same,PBM binding z-score,[9],0.711
same,PBM binding z-score,[10],1.71
CCTAATGGGCCAAAGGTCATTGATTCCAATGCTC,PBM binding z-score,[1],5.18
same,PBM binding z-score,[2],5.16
same,PBM binding z-score,[3],3.94
same,PBM binding z-score,[4],4.84
same,PBM binding z-score,[5],1.08
same,PBM binding z-score,[6],6.03
same,PBM binding z-score,[7],11.8
same,PBM binding z-score,[8],9.96
same,PBM binding z-score,[9],11.9
same,PBM binding z-score,[10],12.1
ATCCCTAGGTAACAAGTTCAGTGAAAGAGAGGAC,PBM binding z-score,[1],0.484
same,PBM binding z-score,[2],0.833
same,PBM binding z-score,[3],0.361
same,PBM binding z-score,[4],0.843
same,PBM binding z-score,[5],0.823
same,PBM binding z-score,[6],0.724
same,PBM binding z-score,[7],0.555
same,PBM binding z-score,[8],0.236
same,PBM binding z-score,[9],0.0944
same,PBM binding z-score,[10],0.289
TCATTTAGGTAAACAGGTGAAAGTCCGTAAGTTA,PBM binding z-score,[1],1.47
same,PBM binding z-score,[2],1.13
same,PBM binding z-score,[3],0.719
same,PBM binding z-score,[4],1.04
same,PBM binding z-score,[5],0.705
same,PBM binding z-score,[6],2.37
same,PBM binding z-score,[7],2.24
same,PBM binding z-score,[8],3.73
same,PBM binding z-score,[9],4.42
same,PBM binding z-score,[10],3.99
ACTCGGAGGACAAAGGTCAGAGCCACGCCAGTGA,PBM binding z-score,[1],4.39
same,PBM binding z-score,[2],4.56
same,PBM binding z-score,[3],1.53
same,PBM binding z-score,[4],3.52
same,PBM binding z-score,[5],0.161
same,PBM binding z-score,[6],5.36
same,PBM binding z-score,[7],8.4
same,PBM binding z-score,[8],7.54
same,PBM binding z-score,[9],6.19
same,PBM binding z-score,[10],8.08
AGTCAAAGTTCATCTAGGTAACGTTAGATATGCT,PBM binding z-score,[1],6.45
same,PBM binding z-score,[2],6.1
same,PBM binding z-score,[3],5.46
same,PBM binding z-score,[4],3.96
same,PBM binding z-score,[5],1.99
same,PBM binding z-score,[6],4.88
same,PBM binding z-score,[7],6.36
same,PBM binding z-score,[8],6.31
same,PBM binding z-score,[9],3.3
same,PBM binding z-score,[10],5.58
TCTTATAGGTAAAGGTGAAAGTCGAACGATATGA,PBM binding z-score,[1],1.15
same,PBM binding z-score,[2],1.59
same,PBM binding z-score,[3],0.00548
same,PBM binding z-score,[4],1.58
same,PBM binding z-score,[5],0.488
same,PBM binding z-score,[6],3.27
same,PBM binding z-score,[7],3.38
same,PBM binding z-score,[8],4.4
same,PBM binding z-score,[9],4.42
same,PBM binding z-score,[10],4.81
TCTAGCAGACCAGAGGGTCACTCAAGAGGTACGG,PBM binding z-score,[1],0.955
same,PBM binding z-score,[2],0.817
same,PBM binding z-score,[3],-0.662
same,PBM binding z-score,[4],1.1
same,PBM binding z-score,[5],-1.39
same,PBM binding z-score,[6],2.15
same,PBM binding z-score,[7],0.882
same,PBM binding z-score,[8],1.31
same,PBM binding z-score,[9],1.8
same,PBM binding z-score,[10],1.61
CGAACTAGGTCAAGGACCGTGAATCTCCGCACGC,PBM binding z-score,[1],3.28
same,PBM binding z-score,[2],2.1
same,PBM binding z-score,[3],-0.026
same,PBM binding z-score,[4],1.26
same,PBM binding z-score,[5],-0.781
same,PBM binding z-score,[6],4.64
same,PBM binding z-score,[7],7.76
same,PBM binding z-score,[8],6.89
same,PBM binding z-score,[9],4.37
same,PBM binding z-score,[10],6.74
ATCGAAAGGTCGAGGTGAGTATGGAGAAAGGGAA,PBM binding z-score,[1],3.95
same,PBM binding z-score,[2],3.28
same,PBM binding z-score,[3],-0.073
same,PBM binding z-score,[4],2.56
same,PBM binding z-score,[5],0.624
same,PBM binding z-score,[6],4.45
same,PBM binding z-score,[7],3.02
same,PBM binding z-score,[8],3.6
same,PBM binding z-score,[9],1.01
same,PBM binding z-score,[10],2.39
GCTAGTTGGTCAGTAAAACGTCACACACCGGTCG,PBM binding z-score,[1],-0.277
same,PBM binding z-score,[2],-0.464
same,PBM binding z-score,[3],-0.383
same,PBM binding z-score,[4],-0.473
same,PBM binding z-score,[5],-0.195
same,PBM binding z-score,[6],-0.343
same,PBM binding z-score,[7],0.524
same,PBM binding z-score,[8],-0.186
same,PBM binding z-score,[9],-0.445
same,PBM binding z-score,[10],-0.286
AATACAGGGTCACTCGGCCAGAGTAGGTACGAAT,PBM binding z-score,[1],6.58
same,PBM binding z-score,[2],5.13
same,PBM binding z-score,[3],1.19
same,PBM binding z-score,[4],4.06
same,PBM binding z-score,[5],1.03
same,PBM binding z-score,[6],5.6
same,PBM binding z-score,[7],6.87
same,PBM binding z-score,[8],5.81
same,PBM binding z-score,[9],2.53
same,PBM binding z-score,[10],4.66
AGTCAAAGTTCACTATGTAACGTAAGATTCAGCT,PBM binding z-score,[1],4.61
same,PBM binding z-score,[2],4.75
same,PBM binding z-score,[3],2.99
same,PBM binding z-score,[4],3.02
same,PBM binding z-score,[5],1.03
same,PBM binding z-score,[6],3.85
same,PBM binding z-score,[7],5.87
same,PBM binding z-score,[8],5.38
same,PBM binding z-score,[9],2.49
same,PBM binding z-score,[10],4.66
CCTCGTAGGACAACAGGAGGTCAGAGCTGCCAGA,PBM binding z-score,[1],0.951
same,PBM binding z-score,[2],2.16
same,PBM binding z-score,[3],1.91
same,PBM binding z-score,[4],1.57
same,PBM binding z-score,[5],-0.267
same,PBM binding z-score,[6],1.99
same,PBM binding z-score,[7],0.534
same,PBM binding z-score,[8],0.644
same,PBM binding z-score,[9],-0.534
same,PBM binding z-score,[10],0.258
ACTAGCTGGCCAAGTTTGGGTCACTCAAACAAAG,PBM binding z-score,[1],-0.286
same,PBM binding z-score,[2],-0.318
same,PBM binding z-score,[3],-0.768
same,PBM binding z-score,[4],0.339
same,PBM binding z-score,[5],-0.865
same,PBM binding z-score,[6],1.03
same,PBM binding z-score,[7],-0.347
same,PBM binding z-score,[8],0.0249
same,PBM binding z-score,[9],-0.62
same,PBM binding z-score,[10],-0.218
TCATATGGGTAAATGCTAGGTGAAAGTCCGATCT,PBM binding z-score,[1],0.03
same,PBM binding z-score,[2],0.212
same,PBM binding z-score,[3],0.0774
same,PBM binding z-score,[4],0.31
same,PBM binding z-score,[5],-0.359
same,PBM binding z-score,[6],0.897
same,PBM binding z-score,[7],0.667
same,PBM binding z-score,[8],1.71
same,PBM binding z-score,[9],2.1
same,PBM binding z-score,[10],1.91
CGTCCAAGGTCATAGGAGGTCAGTGTAGACAGAT,PBM binding z-score,[1],7.58
same,PBM binding z-score,[2],7.26
same,PBM binding z-score,[3],4.98
same,PBM binding z-score,[4],6.27
same,PBM binding z-score,[5],1.28
same,PBM binding z-score,[6],5.83
same,PBM binding z-score,[7],5.64
same,PBM binding z-score,[8],5.77
same,PBM binding z-score,[9],2.31
same,PBM binding z-score,[10],4.68
ACTAGCAGGCAAAGTTTGGGTCACTCAAACAAAG,PBM binding z-score,[1],0.0773
same,PBM binding z-score,[2],0.185
same,PBM binding z-score,[3],-0.475
same,PBM binding z-score,[4],0.807
same,PBM binding z-score,[5],-0.762
same,PBM binding z-score,[6],1.33
same,PBM binding z-score,[7],-0.0441
same,PBM binding z-score,[8],0.288
same,PBM binding z-score,[9],-0.32
same,PBM binding z-score,[10],0.224
TCTTGTAGATCAGCAGGTTATGAAAGCTGGCCAA,PBM binding z-score,[1],0.122
same,PBM binding z-score,[2],0.0807
same,PBM binding z-score,[3],-0.501
same,PBM binding z-score,[4],0.444
same,PBM binding z-score,[5],-0.22
same,PBM binding z-score,[6],0.665
same,PBM binding z-score,[7],-0.222
same,PBM binding z-score,[8],1.29
same,PBM binding z-score,[9],2.49
same,PBM binding z-score,[10],1.59
ATCGAAAGGTCGAGGTGAGGATAGAGAAAGGGAA,PBM binding z-score,[1],4.33
same,PBM binding z-score,[2],3.16
same,PBM binding z-score,[3],0.082
same,PBM binding z-score,[4],2.64
same,PBM binding z-score,[5],0.457
same,PBM binding z-score,[6],4.44
same,PBM binding z-score,[7],3.06
same,PBM binding z-score,[8],3.83
same,PBM binding z-score,[9],1.33
same,PBM binding z-score,[10],2.81
AGAATGAGGTTATTAAGATCAGGAAATTGCGGTC,PBM binding z-score,[1],1.33
same,PBM binding z-score,[2],1.7
same,PBM binding z-score,[3],0.37
same,PBM binding z-score,[4],1.3
same,PBM binding z-score,[5],-0.00704
same,PBM binding z-score,[6],2.59
same,PBM binding z-score,[7],1.63
same,PBM binding z-score,[8],1.8
same,PBM binding z-score,[9],0.356
same,PBM binding z-score,[10],1.47
TCGAGTAGGTTGGGGGCATTCAGAATGGCGTCGA,PBM binding z-score,[1],1.39
same,PBM binding z-score,[2],1.94
same,PBM binding z-score,[3],0.352
same,PBM binding z-score,[4],3.96
same,PBM binding z-score,[5],6.82
same,PBM binding z-score,[6],2.48
same,PBM binding z-score,[7],0.614
same,PBM binding z-score,[8],2.35
same,PBM binding z-score,[9],2.29
same,PBM binding z-score,[10],2.28
